Data: PubChem BioAssay (EPA / NIEHS)
Active and inactive are the calls of the source. The calls were made as follows: active = hit-call score of the fitted dose curve at least 0.9, where 1 is the maximum; inactive = score below 0.9.

Each molecule was assayed against Nuclear respiratory factor 1 (Homo sapiens) (UniProt Q16656) (assay: ATG_NRF1_CIS: Attagene CIS-FACTORIAL HepG2 Assay for human Nuclear Respiratory Factor 1 (NRF1) Orphan Gene (AID 2282987)). Conditions: HepG2 NRF1 cis-element reporter, Attagene multiplex; actives raise or lower the signal.
Outline: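 Measured: fluorescent reporter-specific RT-PCR products from transfected HepG2 cells, separated by capillary electrophoresis. Exposure lasted 24 h. Analysis used bidirectional curve fitting with DMSO as negative control.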

Sequence of Nuclear respiratory factor 1 (Homo sapiens) (Q16656 whole entry, looked up): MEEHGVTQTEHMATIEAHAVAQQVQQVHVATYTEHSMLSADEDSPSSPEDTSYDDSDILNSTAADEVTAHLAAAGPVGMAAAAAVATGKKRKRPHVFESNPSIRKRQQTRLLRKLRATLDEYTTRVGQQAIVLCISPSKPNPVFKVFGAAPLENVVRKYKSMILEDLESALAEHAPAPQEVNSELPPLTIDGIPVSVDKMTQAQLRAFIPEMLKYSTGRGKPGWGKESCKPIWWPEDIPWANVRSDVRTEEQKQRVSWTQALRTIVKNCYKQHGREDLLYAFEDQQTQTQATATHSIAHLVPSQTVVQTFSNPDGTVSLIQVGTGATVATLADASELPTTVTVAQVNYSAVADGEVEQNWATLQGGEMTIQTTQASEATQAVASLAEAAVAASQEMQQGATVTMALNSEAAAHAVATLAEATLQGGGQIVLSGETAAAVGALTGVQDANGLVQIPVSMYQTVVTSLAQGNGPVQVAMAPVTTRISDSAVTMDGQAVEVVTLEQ

Structure (SMILES)	outcome	AC50
CC1(C)[C@H](C(=O)OCc2cccc(Oc3ccccc3)c2)[C@@H]1C=C(Cl)Cl	inactive	–
C=CC(C)(O)CCC=C(C)CCC=C(C)C (stereo not drawn)	–	164 µM (active)
O=C(O)CCCCCCCCCCC(=O)O	inactive	–
COc1ccc(Nc2ccccc2)c(C)c1	inactive	–
CNCCCC12CCC(c3ccccc31)c1ccccc12	inactive	–
Clc1ccc(Cl)c(Cl)c1Cl	inactive	–
OC[C@H]1O[C@H](O[C@]2(CCl)O[C@H](CCl)[C@@H](O)[C@@H]2O)[C@H](O)[C@@H](O)[C@H]1Cl	inactive	–
O=C(O)c1ccc([N+](=O)[O-])cc1	inactive	–
COCCOCCOCCOCCOCCO	inactive	–
O=C(O)CCSCCC(=O)O	inactive	–
O=c1cc(-c2ccccc2)oc2cc(O)cc(O)c12	inactive	–
Nc1ccc(F)c([N+](=O)[O-])c1	inactive	–
Cc1cccc(Nc2ccccc2C(=O)O)c1C	inactive	–
CCCCCCCCCCCCCOS(=O)(=O)O	inactive	–
COc1ccnc(CS(=O)c2nc3cc(OC(F)F)ccc3[nH]2)c1OC (stereo not drawn)	inactive	–
CN1Cc2c(N)cccc2C(c2ccccc2)C1 (stereo not drawn)	inactive	–
CCCCN	inactive	–
CC(C)(CO)[N+](=O)[O-]	inactive	–
O=C1OC2(c3cc(Br)c(O)c(Br)c3Oc3c2cc(Br)c(O)c3Br)c2c(Cl)c(Cl)c(Cl)c(Cl)c21	inactive	–

Structure (SMILES)	outcome	AC50
Cc1cccc(C)c1[N+](=O)[O-]	inactive	–
CCO[Si](CCCS)(OCC)OCC	inactive	–
COCCCOc1ccnc(CS(=O)c2nc3ccccc3[nH]2)c1C (stereo not drawn)	inactive	–
C=CC(=O)OCC(O)COc1ccccc1 (stereo not drawn)	inactive	–
O=CCCc1ccccc1	inactive	–
c1ccc2[nH]ccc2c1	inactive	–
O=S(=O)(O)c1cccc2c(S(=O)(=O)O)cccc12	inactive	–
CCOC(=S)SSC(=S)OCC	inactive	–
Nc1cccc(S(=O)(=O)c2cccc(N)c2)c1	inactive	–
O=C(O)CCCCC1CCSS1 (stereo not drawn)	inactive	–
CC(=O)C(C)=O	inactive	–
NCCOCCO	inactive	–
CCCCOCCOCCSC#N	inactive	–
NC(N)=NC(=O)c1nc(Cl)c(N)nc1N	inactive	–
CC(=O)O[C@H](CC(=O)[O-])C[N+](C)(C)C	inactive	–
CCC(C)CCCC(C)(C)O (stereo not drawn)	inactive	–
O=Cc1ccc(F)cc1	inactive	–
COC(=O)Cc1cccc2ccccc12	inactive	–
CC(C)c1cccc(O)c1	inactive	–
